# Measurements: PubChem BioAssay (NCATS)
# Results filed as inconclusive are left out. Where a call stands in place of a potency, no number is given. Calls of active or inactive are those of the source. The call rests on the fitted dose curve; in most records, active means well fitted cell-killing curve with a large enough effect; inconclusive means small, poorly fitted or top-dose-only effect; inactive means no such curve, though single readings can be large or run the other way. Where a SMILES comes first, the peptide text is derived from it.
# Test: qHTS of pediatric cancer cell lines to identify multiple opportunities for drug repurposing: Primary screen for Rh30 cells (AID 1347107); further: nearly all actives have a fitted effect of over 75% in size
# Details: Rh30 rhabdomyosarcoma viability, CellTiter-Glo luminescence, 48 h; series mostly up to 46 µM
# Text: Drug repurposing or repositioning has been offered as a strategy for drug development in oncology programs. This approach has special potential for childhood cancers and other rare or orphan diseases, where the expected return on new drug development has been a disincentive to pharmaceuticals.
# In this project we exploit the poly-pharmacology of drugs to discover new indications via phenotypic screening of a panel of 19 well-characterized cell lines derived from solid tumors seen in children and adolescents. The goal is to identify approved drugs with previously unrecognized anticancer properties that has the potential to reveal new mechanisms and biological processes involved in carcinogenesis or drug resistance. We employed a titration-based paradigm (quantitative high-throughput screening or qHTS), where all compounds were tested at multiple concentrations for their effect on cell viability. Concentration-response curves (CRCs) were derived directly from the primary screen, and both potency and efficacy values were used to identify compounds with robust bioactivity profiles. We screened the NIH Chemical Genomics Center (NCGC) Pharmaceutical Collection (NPC) and Mechanism Interrogation Plate (MIPE) small molecule collections of approved and investigational compounds against these cell lines; and measured metabolically active cells after 48 hours of compound treatment as a proxy for cell viability.
# Assay Submitter: Nathalia J. Martinez, National Center for Advancing Translational Sciences, National Institutes of Health, Rockville, MD, USA; email: natalia.martinez@nih.gov
# [1] Shen, M et al. Quantitative high-throughput phenotypic screening of pediatric cancer cell lines identifies multiple opportunities for drug repurposing. Oncotarget 2017 Dec 19;9(4):4758-4772. PMID 29435139.
# The cells were obtained from University of North Carolina (UNC), Pediatric Preclinical Testing Program (PPT), and Coriell Institute (CI).
# qHTS cell viability assay:
# Cells were assayed in growth media at a density of 500-1,000 cells/well. Five microliters of cells were dispensed into 1,536-well, white, solid-bottom, TC-treated plates (Greiner Bio One) using a multidrop dispenser and incubated at 37 degrees C, 5% CO2, under a humidified atmosphere for 5 hours. Twenty-three nanoliters of compounds and controls (neutral control DMSO or positive control bortezomib at final concentration of 2.3 µM) were subsequently transferred by Kalypsys pintool. For primary screens, the MIPE collection was tested at 11-point dilutions (final concentrations range from 0.78 nM to 46 µM) and the NPC collection at 8-point dilutions (final concentrations range from 0.59 nM to 46 µM). Compounds tested in follow-up screens were assayed at 11-point dilutions. Cells were incubated for 48 hours, followed by addition of 3 µL of CellTiter-Glo (Promega). After a 15 min incubation at room temperature, samples were analyzed for luminescence intensity using a ViewLux High-throughput CCD imager equipped with clear filters.
# Potency means the concentration at half of the fitted maximal effect.
row,Structure (SMILES),Potency
1,c1ccc(C(O[C@H]2CCCN(CCc3ccc4c(c3)OCO4)C2)c2ccccc2)cc1,inactive
2,CC(=O)OC[C@H]1O[C@@H](OC(C)=O)[C@H](OC(C)=O)[C@@H]1OC(C)=O,inactive
3,C[C@@H](O[C@H]1OCCN(Cc2n[nH]c(=O)[nH]2)[C@H]1c1ccc(F)cc1)c1cc(C(F)(F)F)cc(C(F)(F)F)c1,inactive
4,O=C(Oc1ccccc1)c1cccc(C(=O)Oc2ccccc2)c1,inactive
5,CN(C)C(=O)CNC(=O)Cc1ccccc1,inactive
6,CCN1C(=O)c2ccccc2C1Nc1ccc(OCCN2CCCCC2)cc1 (stereo not given),inactive
7,CC(=O)[C@H]1CC[C@H]2[C@@H]3C=CC4=CC(=O)CC[C@@]4(C)[C@@H]3CC[C@]12C,inactive
8,C[N+]1(CC2COC(c3ccccc3)(c3ccccc3)O2)CCCCC1 (stereo not given),inactive
9,OC[C@]1(O)OC[C@@H](O)[C@H](O)[C@@H]1O,inactive
10,CC1c2ccccc2CN1NC(=O)c1ccc(Cl)c(S(N)(=O)=O)c1 (stereo not given),inactive
11,COc1ccc(CCC(C)=O)cc1,inactive
12,CCOc1ccc(NS(=O)(=O)c2ccc(N)cc2)nn1,inactive
13,CC(=O)CC/C=C(\C)CC/C=C(\C)CC/C=C(\C)CCC=C(C)C,inactive
14,CO/N=C(/C(=O)N[C@@H]1C(=O)N2C(C(=O)[O-])=C(C[n+]3ccn4ncccc43)CS[C@H]12)c1nsc(N)n1,inactive
15,CCCc1ccc(OCC(=O)N2CCN(C(=O)COc3ccc(CCC)cc3OC)CC2)c(OC)c1,inactive
16,CCCCC(O)/C=C(C)/C=C/C=C/C(=O)N1CCCC1=O (stereo not given),inactive
17,CC1(C)S[C@@H]2[C@H](NC(=O)C(c3ccccc3)S(=O)(=O)O)C(=O)N2[C@H]1C(=O)O (stereo not given in full),inactive
18,CC(=O)N[C@@H](CO)C(=O)N[C@@H](CC(=O)O)C(=O)N[C@@H](CCCCN)C(=O)N1CCC[C@H]1C(=O)O (Ac-SDKP-OH),inactive
19,Cc1cc(CCCOc2c(C)cc(-c3noc(C(F)(F)F)n3)cc2C)on1,inactive
20,OC1(c2ccc(Cl)cc2)CCNCC1,inactive

row,Structure (SMILES),Potency
1,O=C(Nc1ccc(S(=O)(=O)N2CCOCC2)cc1)c1cc(Cl)ccc1NS(=O)(=O)c1ccc(Cl)s1,inactive
2,O=C(O)C(=O)Nc1cccc(-c2nn[nH]n2)c1,inactive
3,CCOc1ccccc1OCC1CNCCO1 (stereo not given),inactive
4,Cc1cccc(N(C)C(=S)Oc2ccc3c(c2)CCC3)c1,inactive
5,c1ccc2occc2c1,inactive
6,C[C@H]1C[C@H]2[C@@H]3CCC4=CC(=O)C=C[C@]4(C)[C@H]3C(=O)C[C@]2(C)[C@@]1(O)C(=O)CO,inactive
7,O=C(CCCCCCCCC#CI)Oc1ccccc1,inactive
8,COCCc1ccccn1,inactive
9,Cc1cc2nc3ccc(=[N+](C)C)cc-3sc2cc1N,15 µM (active)
10,O=C(CCOCCOCCOCCOCCC(=O)Nc1c(I)cc(I)c(C(=O)O)c1I)Nc1c(I)cc(I)c(C(=O)O)c1I,inactive
11,CC(C(O)c1ccccc1)N(C)CCOC(c1ccccc1)c1ccccc1 (stereo not given),inactive
12,COc1cc2c(cc1OC)C(=O)CC2,inactive
13,CC(=O)N(CC(O)CO)c1c(I)c(C(=O)NCCO)c(I)c(C(=O)NCC(O)CO)c1I (stereo not given),inactive
14,CCCCCCOC(=O)NC(=N)c1ccc(NCc2nc3cc(C(=O)N(CCC(=O)OCC)c4ccccn4)ccc3n2C)cc1,inactive
15,COc1cc(NS(=O)(=O)c2ccc(N)cc2)nc(C)n1,inactive
16,C[C@@H]1CCC[C@H](C)N1CCCC(O)(c1ccccc1)c1ccccn1 (stereo not given in full),inactive
17,Cc1c(C)c2c(c(C)c1OC(=O)CCC(=O)OCCO)CC[C@@](C)(CCC[C@H](C)CCC[C@H](C)CCCC(C)C)O2,inactive
18,Nc1ncnc2c1ncn2Cc1c(F)cccc1Cl,inactive
19,C/C(=C(/OCCOc1ccc(Cl)cc1)c1ccc(Cl)cc1Cl)n1ccnc1,inactive
20,CCC(=O)O[C@H]1[C@H](O[C@@H]2[C@@H](C)[C@H](O[C@H]3C[C@@](C)(OC)[C@@H](O)[C@H](C)O3)[C@@H](C)C(=O)O[C@H](CC)[C@@](C)(O)[C@H](O)[C@@H](C)C(=O)[C@H](C)C[C@@]2(C)O)O[C@H](C)C[C@@H]1N(C)C,inactive
